Source: PubChem BioAssay (NCATS)
Records with an inconclusive call do not appear. Entries that show only a call come without a potency. The source made the active and inactive calls. Unless noted, the call rests on the fitted dose curve; in most records, active means well fitted curve in the direction sought with a large enough effect; inconclusive means small, poorly fitted or top-dose-only effect, or another doubt; inactive means no such curve, though single readings can be large; an effect the other way counts as inactive or inconclusive.

How the values were obtained:
[1] = target: Luciferin 4-monooxygenase (Photinus pyralis) (UniProt P08659); assay: Biochemical firefly luciferase enzyme assay for NPC (AID 624030); further: nearly all actives have a fitted effect of over 70% in size
How it was run: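 Counter-screen for direct inhibition of the luciferase enzyme by approved-drug library compounds, run at 10 nM enzyme in 50 mM Tris acetate (final). Luminescence was read within 5 min of enzyme-buffer addition and normalized to PTC124 versus DMSO (0%).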

[2] = S16 Schwann cell viability assay (CellTiter-Glo assay) (AID 624031); further: nearly all actives have a fitted effect of over 70% in size
How it was run: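 Native S16 rat Schwann cells in DMEM/10% FBS without phenol red were incubated overnight, then exposed to compounds for 24 h at 37 °C/5% CO2. Viability was read as ATP luminescence (CellTiter-Glo), normalized to no-cell wells and DMSO (0%).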

[3] = S16 Schwann cell PMP22 intronic element firefly luciferase assay (AID 624032); further: nearly all actives have a fitted effect of over 30% in size
How it was run: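 Rat S16 Schwann cells stably carrying a PMP22 intronic element-driven Fluc reporter were seeded overnight, then exposed to compounds for 24 h at 37 °C. Luminescence was normalized to PTC124 (positive control) and DMSO (0% activity).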

[4] = S16 Schwann cell PMP22 intronic element beta-lactamase assay (AID 624044; calls by dose curve; further: nearly all actives have a fitted effect of over 15% in size)
How it was run: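 Beta-lactamase reporter under a PMP22 intronic regulatory element in stable S16 rat Schwann cells; 24 h compound exposure. 460 nm blue signal normalized between DMSO (0%) and potassium clavulanate, with 535 nm FRET tracking viability; curves classed by r2 and response.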
Potency means the concentration at half of the fitted maximal effect.

Sequence of Luciferin 4-monooxygenase (Photinus pyralis) (P08659 whole entry, looked up): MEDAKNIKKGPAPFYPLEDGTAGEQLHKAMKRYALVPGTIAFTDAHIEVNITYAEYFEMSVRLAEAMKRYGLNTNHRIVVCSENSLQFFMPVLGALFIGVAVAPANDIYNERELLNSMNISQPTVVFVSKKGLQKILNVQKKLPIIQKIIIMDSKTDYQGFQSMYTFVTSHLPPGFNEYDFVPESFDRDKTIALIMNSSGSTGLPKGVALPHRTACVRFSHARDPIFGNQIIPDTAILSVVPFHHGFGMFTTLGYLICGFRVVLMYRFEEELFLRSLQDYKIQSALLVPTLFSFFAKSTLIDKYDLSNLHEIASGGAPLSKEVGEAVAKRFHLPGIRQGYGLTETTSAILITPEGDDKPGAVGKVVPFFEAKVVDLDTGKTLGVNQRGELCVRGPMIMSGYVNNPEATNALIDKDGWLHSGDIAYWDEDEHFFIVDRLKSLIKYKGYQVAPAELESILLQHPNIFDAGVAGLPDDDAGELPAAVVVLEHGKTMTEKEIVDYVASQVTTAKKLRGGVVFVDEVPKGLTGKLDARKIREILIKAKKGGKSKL

| Compound | Potency [1] | Potency [2] | Potency [3] | Potency [4] |
| --- | --- | --- | --- | --- |
| O=C(COc1ccc(Cl)cc1)OCCNC12CC3CC(CC(C3)C1)C2 | inactive | inactive | inactive | inactive |
| C[C@@H]1CCC2[C@@H](C)[C@@H](O)O[C@@H]3O[C@@]4(C)CC[C@@H]1[C@@]23OO4 (some centres undefined) | inactive | inactive | 1.02 µM (active) | inactive |
| CCOc1ccc(N=Nc2ccc(N)cc2N)cc1 | 0.203 µM (active) | – | – | – |
| Cc1cc(C(=O)NNCc2ccccc2)no1 | inactive | inactive | inactive | inactive |
| CCOC(C)=O | inactive | inactive | inactive | inactive |
| OC[C@H]1O[C@@H](n2cnc3c2NC=NC[C@H]3O)C[C@@H]1O | inactive | – | – | – |
| COc1cc(-c2ccc(-[n+]3nc(-c4ccccc4)nn3-c3ccc([N+](=O)[O-])cc3)c(OC)c2)ccc1-[n+]1nc(-c2ccccc2)nn1-c1ccc([N+](=O)[O-])cc1 | inactive | – | – | – |
| CCCCCCCC(=O)O | inactive | inactive | – | – |
| Cc1cn([C@H]2C[C@H](O)[C@@H](CO)O2)c(=O)[nH]c1=O | inactive | inactive | – | – |
| CN1C(=O)CN2CCc3ccccc3C2c2cc(Cl)ccc21 (centres undefined) | inactive | inactive | inactive | inactive |
| CC1(C)S[C@@H]2[C@H](NC(=O)[C@@H](NC(=O)N3CCNC3=O)c3ccccc3)C(=O)N2[C@H]1C(=O)O | inactive | inactive | inactive | inactive |
| NC(=O)c1ncn(C2OC(CO)C(O)C2O)n1 (centres undefined) | inactive | inactive | inactive | inactive |
| CCNC(=O)[C@@H]1CCCN1C(=O)[C@H](CCCN=C(N)N)NC(=O)[C@H](CC(C)C)NC(=O)[C@@H](Cc1c[nH]c2ccccc12)NC(=O)[C@H](Cc1ccc(O)cc1)NC(=O)[C@H](CO)NC(=O)[C@H](Cc1c[nH]c2ccccc12)NC(=O)[C@H](Cc1cnc[nH]1)NC(=O)[C@@H]1CCC(=O)N1 | inactive | 6.42 µM (active) | 4.55 µM (active) | 22.4 µM (active) |
| CCCCCCOc1ccc(C(=N)N(CCCC)CCCC)c2ccccc12 | inactive | 16.1 µM (active) | – | – |
| CCCC(=O)Nc1ncnc2c1ncn2C1OC2COP(=O)(O)OC2C1OC(=O)CCC (centres undefined) | inactive | inactive | 5.73 µM (active) | inactive |
| CC[N+](C)(C)Cc1ccccc1Br | inactive | inactive | inactive | inactive |
| C[C@]12O[C@H](C[C@]1(O)CO)n1c3ccccc3c3c4c(c5c6ccccc6n2c5c31)CNC4=O | inactive | 10.2 µM (active) | – | – |
| CC(O)CO (centres undefined) | inactive | inactive | inactive | inactive |

| Compound | Potency [1] | Potency [2] | Potency [3] | Potency [4] |
| --- | --- | --- | --- | --- |
| O=C1C(=O)c2ncccc2-c2cccnc21 | inactive | – | – | – |
| CC(C)=O | inactive | inactive | – | – |
| COC(=O)CCC(=O)CN | inactive | inactive | inactive | – |
| CC1=C(/C=C/C(C)=C/C=C/C(C)=C/CO)C(C)(C)CCC1 | inactive | inactive | – | – |
| O=C(O)c1cc(O)c2c(c1)[O][Bi][O]2 | inactive | inactive | inactive | inactive |
| Cc1ccccc1 | inactive | inactive | – | – |
| C[C@]12CCC(=O)C=C1CC[C@@H]1[C@@H]2[C@@H](O)C[C@@]2(C)[C@H]1CC[C@]2(O)C(=O)COP(=O)(O)O | inactive | inactive | inactive | – |
| CC1=CCC(C(C)(C)O)CC1 (centres undefined) | inactive | inactive | inactive | inactive |
| Nc1c(Br)cc(Br)cc1CNC1CCC(O)CC1 (centres undefined) | inactive | inactive | inactive | inactive |
| CCCCC(C)(O)C/C=C/[C@H]1[C@H](O)CC(=O)[C@@H]1CCCCCCC(=O)OC (some centres undefined) | inactive | inactive | 0.181 µM (active) | inactive |
| CC1=C(/C=C/C(C)=C/C=C/C(C)=C/C=C/C=C(C)/C=C/C=C(C)/C=C/C2=C(C)CCCC2(C)C)C(C)(C)CCC1 | inactive | inactive | inactive | – |
| CC(C)(C)NC(=O)[C@@H]1C[C@@H]2CCCC[C@@H]2CN1C[C@@H](O)[C@H](Cc1ccccc1)NC(=O)[C@H](CC(N)=O)NC(=O)c1ccc2ccccc2n1 | inactive | inactive | 12.8 µM (active) | – |
| CCOc1ccc2c(c1)C(C)=CC(C)(C)N2 | inactive | inactive | inactive | inactive |
| O=C(O)CCC(=O)C(=O)O | inactive | inactive | inactive | – |
| COC(=O)C1=C(C#N)NC(C)=C(C(=O)OC(C)C)C1c1cccc([N+](=O)[O-])c1 (centres undefined) | inactive | inactive | – | – |
| CCN(CC)Cc1cc(Nc2ccnc3cc(Cl)ccc23)ccc1O | inactive | inactive | – | – |
| Cc1c(C)c2c(c(C)c1O)CC[C@@](C)(CCC[C@@H](C)CCC[C@@H](C)CCCC(C)C)O2 | inactive | inactive | – | inactive |
